{"source": "the supplement of paper PMC3334620", "note": "Over roughly 33,000 sequences, “E-score (-0.5 to 0.5)” has its median near -0.0059; the highest 2% begin near 0.26. The list comes from a sample in which the highest values are over-represented; it also holds similar and randomly drawn sequences."}
{"target": "T1, Cin5 (UniProt P40917)", "T1 sequence": "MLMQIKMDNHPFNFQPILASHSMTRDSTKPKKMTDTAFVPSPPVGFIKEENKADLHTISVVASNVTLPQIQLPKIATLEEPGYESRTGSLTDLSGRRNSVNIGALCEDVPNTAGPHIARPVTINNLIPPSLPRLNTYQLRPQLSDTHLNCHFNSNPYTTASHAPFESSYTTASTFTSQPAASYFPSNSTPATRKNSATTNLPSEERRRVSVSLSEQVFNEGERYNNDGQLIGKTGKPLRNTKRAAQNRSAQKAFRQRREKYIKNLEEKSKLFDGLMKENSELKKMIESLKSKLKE", "experiment": "PBM E-score (8-mer binding enrichment) (E-score (-0.5 to 0.5)); higher = stronger / more preferred TF binding", "conditions": "protein concentration: 100 nM; construct: GST-full length", "outline": "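GST-tagged yeast TFs (full-length or DNA-binding domain) were made by PURExpress in vitro transcription/translation and applied at about 100-200 nM to universal all-10-mer Agilent arrays. The arrays were made double-stranded by primer extension, on fresh or once-stripped slides. Bound protein was detected with fluorescent anti-GST, and scans were normalised with masliner. Each ungapped eight-base word, pooled with its reverse complement, received an E-score (modified Wilcoxon-Mann-Whitney statistic) from the Universal PBM Analysis Suite.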"}
{"sequence": "GACGTACC", "PBM E-score": -0.0136}
{"sequence": "CACTAATA", "PBM E-score": 0.158}
{"sequence": "GTATCCAC", "PBM E-score": -0.00124}
{"sequence": "AGGGCCCC", "PBM E-score": -0.322}
{"sequence": "ATAGTAGA", "PBM E-score": 0.139}
{"sequence": "CTTGTTTC", "PBM E-score": 0.0494}
{"sequence": "ATTTTCCC", "PBM E-score": 0.0377}
{"sequence": "ATCTAATG", "PBM E-score": -0.00795}
{"sequence": "GGAACCCA", "PBM E-score": -0.0933}
{"sequence": "AAAGTTGC", "PBM E-score": 0.0362}
{"sequence": "AACCCATA", "PBM E-score": 0.29}
{"sequence": "GCGCGGGA", "PBM E-score": 0.012}
{"sequence": "AAGTCTAA", "PBM E-score": -0.0864}
{"sequence": "AATAATTA", "PBM E-score": 0.35}
{"sequence": "GAACGGAA", "PBM E-score": 0.176}
{"sequence": "AAGCCTGG", "PBM E-score": -0.072}
{"sequence": "CTAACTAA", "PBM E-score": 0.15}
{"sequence": "TATTCGAA", "PBM E-score": 0.0697}
{"sequence": "GCTTGCCA", "PBM E-score": -0.131}
{"sequence": "ATTGCTTG", "PBM E-score": 0.177}
{"sequence": "ATTAGTCA", "PBM E-score": 0.341}
{"sequence": "CCTTTGCA", "PBM E-score": -0.0748}
{"sequence": "TATTACGA", "PBM E-score": 0.257}
{"sequence": "CCGCGGGA", "PBM E-score": 0.316}
{"sequence": "CTCTTATC", "PBM E-score": 0.192}
{"sequence": "CGCCATCA", "PBM E-score": -0.202}
{"sequence": "ACTTTTAG", "PBM E-score": -0.0275}
{"sequence": "ACAGACAC", "PBM E-score": -0.0499}
{"sequence": "CAGATCGG", "PBM E-score": -0.0356}
{"sequence": "CACCTTGA", "PBM E-score": 0.00105}
{"sequence": "AGTGCCCA", "PBM E-score": 0.0274}
{"sequence": "AACTGGAA", "PBM E-score": 0.0471}
{"sequence": "AAGCTTGC", "PBM E-score": -0.0817}
{"sequence": "GTACTAAA", "PBM E-score": 0.0965}
{"sequence": "AGCATCTA", "PBM E-score": 0.00891}
{"sequence": "ATTATCCA", "PBM E-score": 0.122}
{"sequence": "ATTCATTA", "PBM E-score": 0.122}
{"sequence": "CCGCGGAG", "PBM E-score": 0.0845}
{"sequence": "ATATGAAC", "PBM E-score": 0.132}
{"sequence": "CCTTGAGC", "PBM E-score": -0.155}
{"sequence": "CAACATAG", "PBM E-score": 0.0889}
{"sequence": "ATTACGTG", "PBM E-score": 0.423}
{"sequence": "AAGTTGCC", "PBM E-score": -0.0351}
{"sequence": "GCCGTGAC", "PBM E-score": -0.0205}
{"sequence": "AAATGTAG", "PBM E-score": 0.101}
{"sequence": "GGGCTAGA", "PBM E-score": -0.149}
{"sequence": "AAATAACA", "PBM E-score": 0.171}
{"sequence": "AGTAATCG", "PBM E-score": 0.262}
{"sequence": "ACCAATTA", "PBM E-score": 0.266}
{"sequence": "AGTATAAG", "PBM E-score": 0.239}
{"sequence": "CGTGTTGC", "PBM E-score": -0.119}
{"sequence": "AATATATT", "PBM E-score": 0.363}
{"sequence": "CCCTGCAA", "PBM E-score": -0.132}
{"sequence": "ATCCGACG", "PBM E-score": 0.0285}
{"sequence": "CGGAGCTC", "PBM E-score": -0.269}
{"sequence": "CTGATGTA", "PBM E-score": 0.266}
{"sequence": "GCGTCCAC", "PBM E-score": -0.283}
{"sequence": "TAACGGAA", "PBM E-score": 0.322}
{"sequence": "GGCCAACA", "PBM E-score": -0.0942}
{"sequence": "TAAAGGGA", "PBM E-score": -0.115}
{"sequence": "AATAATCT", "PBM E-score": 0.345}
{"sequence": "ATTAATCA", "PBM E-score": 0.263}
{"sequence": "ATCCGGAA", "PBM E-score": 0.227}
{"sequence": "GTATATAC", "PBM E-score": 0.104}
{"sequence": "CGTCCCAC", "PBM E-score": -0.0257}
{"sequence": "AAAGATAT", "PBM E-score": 0.3}
{"sequence": "CATAATTC", "PBM E-score": 0.138}
{"sequence": "ATCTAGAC", "PBM E-score": -0.125}
{"sequence": "AAAAAACG", "PBM E-score": 0.125}
{"sequence": "AGCACGAT", "PBM E-score": 0.0861}
{"sequence": "TTAAGTAA", "PBM E-score": 0.423}
{"sequence": "GGGCAGGA", "PBM E-score": -0.00266}
{"sequence": "CCTTACTA", "PBM E-score": 0.0454}
{"sequence": "AACAGACT", "PBM E-score": 0.138}
{"sequence": "TGACATCA", "PBM E-score": 0.356}
{"sequence": "ATAACATC", "PBM E-score": 0.189}
{"sequence": "AATGTAAG", "PBM E-score": 0.319}
{"sequence": "CGACATCA", "PBM E-score": 0.137}
{"sequence": "ATTGGGGA", "PBM E-score": 0.00734}
{"sequence": "ATTATGTC", "PBM E-score": 0.27}
{"sequence": "CACATGTG", "PBM E-score": -0.00999}
{"sequence": "GAATTATC", "PBM E-score": 0.145}
{"sequence": "CCTCACAG", "PBM E-score": 0.0094}
{"sequence": "ACCGGGAC", "PBM E-score": -0.0537}
{"sequence": "CCACTTAA", "PBM E-score": 0.0597}
{"sequence": "AGGCGGAA", "PBM E-score": -0.0282}
{"sequence": "ATGCATTA", "PBM E-score": 0.341}
{"sequence": "GAATGATA", "PBM E-score": 0.291}
{"sequence": "GACGCATC", "PBM E-score": 0.00795}
{"sequence": "AACTGTCT", "PBM E-score": 0.0125}
{"sequence": "GTGGAAAA", "PBM E-score": 0.0919}
{"sequence": "AAAGATAG", "PBM E-score": -0.0374}
{"sequence": "GTTGTTAA", "PBM E-score": 0.284}
{"sequence": "ACGGGCAT", "PBM E-score": -0.0832}
{"sequence": "AATCAGTC", "PBM E-score": 0.0788}
{"sequence": "ATAGTTGA", "PBM E-score": 0.121}
{"sequence": "CAATAAGG", "PBM E-score": -0.0974}
{"sequence": "GAATACCA", "PBM E-score": 0.207}
{"sequence": "AATATTAC", "PBM E-score": 0.294}
{"sequence": "AATCATAG", "PBM E-score": 0.291}
{"sequence": "AGTTCGCA", "PBM E-score": 0.0133}
{"sequence": "ATTTGATC", "PBM E-score": 0.0618}
{"sequence": "ATGCTTGA", "PBM E-score": 0.133}
{"sequence": "CTTACGAA", "PBM E-score": 0.26}
{"sequence": "ATATCATG", "PBM E-score": 0.0651}
{"sequence": "CGGAGTGA", "PBM E-score": 0.0979}
{"sequence": "ATTATCTC", "PBM E-score": 0.306}
{"sequence": "CCTAATCC", "PBM E-score": 0.029}
{"sequence": "CGAAGACA", "PBM E-score": -0.0454}
{"sequence": "GGCCAGGA", "PBM E-score": -0.0739}
{"sequence": "CAACATAA", "PBM E-score": 0.286}
{"sequence": "ACAGCTTA", "PBM E-score": 0.195}
{"sequence": "GTAAGTAA", "PBM E-score": 0.24}
{"sequence": "AAATAGAC", "PBM E-score": 0.143}
{"sequence": "CCCACCCA", "PBM E-score": 0.21}
{"sequence": "ACTGCCCT", "PBM E-score": -0.0972}
{"sequence": "AAGCACAT", "PBM E-score": 0.206}
{"sequence": "CCTCGCCC", "PBM E-score": 0.0221}
{"sequence": "CAGGTACC", "PBM E-score": -0.324}
{"sequence": "AAAACTAT", "PBM E-score": 0.2}
{"sequence": "ATGACGTC", "PBM E-score": 0.255}
{"sequence": "ATATCGCC", "PBM E-score": 0.0352}
{"sequence": "AGAACAAA", "PBM E-score": 0.194}
{"sequence": "CGATGTAA", "PBM E-score": 0.102}
{"sequence": "CTTGCGTC", "PBM E-score": -2e-05}
{"sequence": "CTACATAA", "PBM E-score": 0.0697}
{"sequence": "CACAGCAG", "PBM E-score": 0.0514}
{"sequence": "CAAAGACG", "PBM E-score": -0.0507}
{"sequence": "GCCTAAGC", "PBM E-score": -0.181}
{"sequence": "AAGCTTAT", "PBM E-score": 0.231}
{"sequence": "ATTTACGC", "PBM E-score": 0.0814}
{"sequence": "TACTTCGA", "PBM E-score": 0.183}
{"sequence": "AGCGGCTG", "PBM E-score": -0.125}
{"sequence": "ACAAGACT", "PBM E-score": -0.039}
{"sequence": "ACCTATAA", "PBM E-score": -0.0275}
{"sequence": "CAAGCACA", "PBM E-score": -0.0819}
{"sequence": "ACGGAAAT", "PBM E-score": 0.305}
{"sequence": "ACGTAACG", "PBM E-score": 0.214}
{"sequence": "CATATTAA", "PBM E-score": 0.275}
{"sequence": "TACGTAAA", "PBM E-score": 0.302}
{"sequence": "ATATTATC", "PBM E-score": 0.233}
{"sequence": "AATCAACA", "PBM E-score": 0.348}
{"sequence": "GTATTATA", "PBM E-score": 0.267}
{"sequence": "CGTAGAGC", "PBM E-score": -0.0105}
{"sequence": "ACCGAAGA", "PBM E-score": 0.0871}
{"sequence": "AACCAATA", "PBM E-score": 0.214}
{"sequence": "ATTATCAC", "PBM E-score": 0.234}
{"sequence": "CGGCAGTC", "PBM E-score": 0.0575}
{"sequence": "CTCGATTC", "PBM E-score": 0.119}
{"sequence": "ACTTAATA", "PBM E-score": 0.26}
{"sequence": "AGTATAAA", "PBM E-score": 0.282}
{"sequence": "AATCGATA", "PBM E-score": 0.247}
{"sequence": "TAATATGA", "PBM E-score": 0.262}
{"sequence": "AAAACGGA", "PBM E-score": 0.0411}
{"sequence": "AGCGTAAT", "PBM E-score": 0.13}
{"sequence": "ATACTGTC", "PBM E-score": 0.208}
{"sequence": "ACATTATG", "PBM E-score": 0.106}
{"sequence": "ACAGGGAT", "PBM E-score": 0.0409}
{"sequence": "CAAGACCA", "PBM E-score": -0.0752}
{"sequence": "GGCCATAA", "PBM E-score": 0.0497}
{"sequence": "ATTAGGTG", "PBM E-score": 0.131}
{"sequence": "ATATTACC", "PBM E-score": 0.317}
{"sequence": "AGTAATCA", "PBM E-score": 0.312}
{"sequence": "AACGCGAT", "PBM E-score": 0.0765}
{"sequence": "AACAAGTA", "PBM E-score": 0.0249}
{"sequence": "CCCAATAC", "PBM E-score": -0.00655}
{"sequence": "GGGATTAC", "PBM E-score": 0.264}
{"sequence": "AAGCTAGA", "PBM E-score": -0.0103}
{"sequence": "AATTACTA", "PBM E-score": 0.212}
{"sequence": "ATATACAC", "PBM E-score": 0.134}
{"sequence": "CTGCTTTA", "PBM E-score": 0.278}
{"sequence": "ATTATCCC", "PBM E-score": 0.151}
